Among the data in PubChem BioAssay are growth inhibition, inhibition and outcome values, retold here.

Unmarked numbers belong to inactive results. For some of these results: Results with a measured potency or affinity are listed apart. Active and inactive are the calls of the source. Unless noted, no rule for the calls is given here.

A short description of experiment [1]: antimalarial activity against Dd2 strain (AID 2302;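 active = growth inhibition above 50% at the single 2 µM test dose, taken to imply half-maximal potency below 2 µM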;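 also: 0% = DMSO untreated growth and 100% = chloroquine plus artemisinin killed control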). To be noted: P. falciparum Dd2 in RBCs, LDH growth readout, 72 h; at 2 µM; hits give high values.
Experiment [2] can be described thus: HepG2 cytotoxicity, primary screen, cytotoxicity control for P. falciparum antimalarial project, cell-based, ATP luminescence (AID 2303;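 active = inhibition above 50%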;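 also: 0% = DMSO wells and 100% = digitonin-killed cells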). To be noted: HepG2 viability, 24-48 h, at 10 µM, hits give high values.
Experiment [3] has as its target L-lactate dehydrogenase (Plasmodium falciparum (isolate CDC / Honduras)) (UniProt Q27743). Nature of the experiment: PfLDH activity inhibition – cell lysate, 3D7 strain, counter-screen for P. falciparum growth inhibition project (AID 2304).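 Also: 0% = vehicle and 100% = reference inhibitor.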 The note with it: P. falciparum 3D7 crude extract, LDH APAD/NBT absorbance; at 2 µM; hits give high values.
Experiment [4] can be described thus: inhibition of 3D7 malaria parasite growth – strain 3D7 (AID 2306).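 Also: 0% = DMSO wells and 100% = chloroquine plus artemisinin control wells.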 To be noted: P. falciparum 3D7 erythrocytic growth, LDH absorbance, 72 h; at 2 µM; hits give high values.
Experiment [5] concerns the target Calcium-dependent protein kinase 1 (Plasmodium falciparum (isolate 3D7)) (UniProt P62344). Description: PfCDPK1 kinase inhibitors, biochemical, TCAMS library (AID 1159585; cut-off not given, nearly all actives have IC50 up to about 0.98 µM;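 also: inhibitors leave more ATP so luminescence rises with inhibition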). To be noted: recombinant PfCDPK1, Kinase-Glo ATP depletion luminescence. (In Kinase-Glo more light means more ATP remaining.)
The target in experiment [6] is Plasmodium falciparum protein kinase 6 (PK6, PF3D7_1337100) (UniProt Q8IDW1). Description: PfPK6 kinase inhibitors, biochemical, TCAMS library (AID 1159586). To be noted: recombinant PfPK6, Kinase-Glo ATP depletion luminescence.
Experiment [7] addresses Protein kinase 7 (PK7), Plasmodium falciparum 3D7 (PF3D7_0213400) (UniProt Q7YTF7). Description: inhibition of Plasmodium PK7 catalytic activity – biochemical, TCAMS antimalarial set, Kinase-Glo luminescence (AID 1159587). The note with it: recombinant PfPK7, Kinase-Glo ATP depletion luminescence.
Experiment [8] has as its target Calcium-dependent protein kinase 4 (Plasmodium falciparum (isolate 3D7)) (UniProt Q8IBS5). Nature of the experiment: PfCDPK4 kinase inhibitors, biochemical, TCAMS library (AID 1159588; cut-off not given, nearly all actives have IC50 up to about 0.91 µM). The note with it: recombinant PfCDPK4, Kinase-Glo ATP depletion luminescence.

Chain of L-lactate dehydrogenase (Plasmodium falciparum (isolate CDC / Honduras)) (Q27743 whole entry, looked up): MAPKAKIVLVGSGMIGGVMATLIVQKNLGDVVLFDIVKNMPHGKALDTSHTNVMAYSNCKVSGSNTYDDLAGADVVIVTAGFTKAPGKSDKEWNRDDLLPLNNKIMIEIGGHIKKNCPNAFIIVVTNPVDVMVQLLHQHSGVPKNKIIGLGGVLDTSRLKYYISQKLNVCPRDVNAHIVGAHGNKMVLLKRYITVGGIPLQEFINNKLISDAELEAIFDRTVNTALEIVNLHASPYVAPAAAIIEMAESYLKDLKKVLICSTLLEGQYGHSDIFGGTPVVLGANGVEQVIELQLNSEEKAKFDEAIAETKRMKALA
Chain of Protein kinase 7 (PK7), Plasmodium falciparum 3D7 (PF3D7_0213400) (Q7YTF7 1-343): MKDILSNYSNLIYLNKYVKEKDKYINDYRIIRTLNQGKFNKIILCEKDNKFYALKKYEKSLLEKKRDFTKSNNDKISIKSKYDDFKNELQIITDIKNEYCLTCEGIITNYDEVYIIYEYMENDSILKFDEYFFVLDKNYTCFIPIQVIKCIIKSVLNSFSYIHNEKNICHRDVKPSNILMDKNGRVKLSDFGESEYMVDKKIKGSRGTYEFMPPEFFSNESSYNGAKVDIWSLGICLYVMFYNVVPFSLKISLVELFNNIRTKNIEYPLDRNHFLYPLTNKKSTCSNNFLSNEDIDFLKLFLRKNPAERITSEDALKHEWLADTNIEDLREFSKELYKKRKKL
Chain of Plasmodium falciparum protein kinase 6 (PK6, PF3D7_1337100) (Q8IDW1 1-305): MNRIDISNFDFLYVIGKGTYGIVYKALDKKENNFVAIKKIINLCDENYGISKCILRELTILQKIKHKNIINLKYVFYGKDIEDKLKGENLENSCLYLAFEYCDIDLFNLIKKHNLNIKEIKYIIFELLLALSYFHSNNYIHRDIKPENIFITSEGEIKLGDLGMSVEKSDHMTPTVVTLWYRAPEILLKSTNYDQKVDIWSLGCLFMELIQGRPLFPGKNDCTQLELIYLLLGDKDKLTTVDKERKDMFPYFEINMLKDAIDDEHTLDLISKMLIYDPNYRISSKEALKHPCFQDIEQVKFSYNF
Chain of Calcium-dependent protein kinase 4 (Plasmodium falciparum (isolate 3D7)) (Q8IBS5 whole entry, looked up): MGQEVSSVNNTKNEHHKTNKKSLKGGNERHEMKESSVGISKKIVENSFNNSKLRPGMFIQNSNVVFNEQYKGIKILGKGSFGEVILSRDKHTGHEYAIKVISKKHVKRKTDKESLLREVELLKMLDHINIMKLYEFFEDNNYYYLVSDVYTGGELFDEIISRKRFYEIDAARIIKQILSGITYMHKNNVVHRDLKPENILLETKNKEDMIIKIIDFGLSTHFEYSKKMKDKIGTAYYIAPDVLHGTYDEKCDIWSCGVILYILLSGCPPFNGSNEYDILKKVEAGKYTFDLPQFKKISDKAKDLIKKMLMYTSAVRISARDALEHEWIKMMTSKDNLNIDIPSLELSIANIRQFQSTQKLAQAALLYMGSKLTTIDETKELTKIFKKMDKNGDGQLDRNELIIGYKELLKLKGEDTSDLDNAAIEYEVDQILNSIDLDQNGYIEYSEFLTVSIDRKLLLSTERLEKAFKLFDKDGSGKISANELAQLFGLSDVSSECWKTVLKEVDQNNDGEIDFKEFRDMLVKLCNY
Chain of Calcium-dependent protein kinase 1 (Plasmodium falciparum (isolate 3D7)) (P62344 whole entry, looked up): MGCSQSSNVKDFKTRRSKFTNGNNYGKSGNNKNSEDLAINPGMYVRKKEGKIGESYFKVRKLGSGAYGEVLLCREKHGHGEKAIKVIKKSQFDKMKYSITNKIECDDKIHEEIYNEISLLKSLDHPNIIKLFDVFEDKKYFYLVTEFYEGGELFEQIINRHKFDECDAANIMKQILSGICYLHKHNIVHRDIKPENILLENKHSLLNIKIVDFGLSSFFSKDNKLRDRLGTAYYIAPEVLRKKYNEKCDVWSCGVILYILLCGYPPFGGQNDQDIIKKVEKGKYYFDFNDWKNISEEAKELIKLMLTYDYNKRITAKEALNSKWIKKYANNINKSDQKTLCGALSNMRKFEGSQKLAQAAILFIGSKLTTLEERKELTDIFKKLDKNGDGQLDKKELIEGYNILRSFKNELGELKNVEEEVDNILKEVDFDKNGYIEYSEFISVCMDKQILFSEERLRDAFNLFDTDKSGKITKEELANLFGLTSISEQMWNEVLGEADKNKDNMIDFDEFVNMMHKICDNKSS

As for `O=C(c1cccc(-c2cccc(-c3nc4ccc(F)cc4[nH]3)c2)c1)N1CCCCC1CN1CCC(O)C1` (stereo not given), the values for the growth inhibition in experiment [1] and in experiment [4] were 100% (active) and 90% (active), respectively. Also, the inhibition in experiment [2] was 36%; in experiment [3], -5%. Further, the outcome in experiment [5], in experiment [6], in experiment [7] and in experiment [8] was inactive.
In the case of `NC(N)=Nc1ccc(NC(=O)Nc2ccc(N=C(N)N)cc2)cc1`, the growth inhibition is 74% (active) in experiment [1] and 85% (active) in experiment [4]. In addition, the inhibition in experiment [2] was -5%; in experiment [3], 1%. Also, the outcome in experiment [5], in experiment [6], in experiment [7] and in experiment [8] was inactive.
On to `COc1ccc2c(NN=Cc3ccccc3Cl)cc(C)nc2c1`, for which the values for the growth inhibition in experiment [1] and in experiment [4] were 99% (active) and 101% (active), respectively. In addition, the inhibition in experiment [2] is 5%; in experiment [3] it was 2%. The result in experiment [5], in experiment [6], in experiment [7] and in experiment [8] was inactive.
As to `COc1ccc(Cl)cc1NC(=O)C(C)N1CCN(S(=O)(=O)c2ccccc2F)CC1` (stereo not given), the growth inhibition in experiment [1] was 66% (active); in experiment [4], 93% (active). Further, the inhibition in experiment [2] is 5%; in experiment [3], 4%. In addition, the outcome in experiment [5], in experiment [6], in experiment [7] and in experiment [8] was inactive.
For `COc1ccc2nc(C)cc(NN=Cc3ccccc3F)c2c1`, the growth inhibition in experiment [1] and in experiment [4] was 100% (active) throughout. In addition, the inhibition is 3% in experiment [2] and -4% in experiment [3]. Further, the outcome in experiment [5], in experiment [6], in experiment [7] and in experiment [8] was inactive.
Take `CC1CC(C)CN(CCCNc2ccc(C(=O)Nc3ccc(C(F)(F)F)cc3)cc2[N+](=O)[O-])C1` (stereo not given): the values for the growth inhibition in experiment [1] and in experiment [4] were 99% (active) and 101% (active), respectively. Besides, the results for the inhibition in experiment [2] and in experiment [3] were 31% and -2%, respectively. The result in experiment [5], in experiment [6], in experiment [7] and in experiment [8] was inactive.
As to `O=C(Nc1cccc(OCCN2CCCC2)c1)Nc1ccc(Cl)c(Cl)c1`, the growth inhibition is 22% in experiment [1] and 98% (active) in experiment [4]. The inhibition in experiment [2] was 3%; in experiment [3], -5%. In addition, the result in experiment [5], in experiment [6], in experiment [7] and in experiment [8] was inactive.
Consider `O=C(Nc1ccccc1)N(Cc1ccccc1-c1cccc(CNCc2ccc3c(c2)OCO3)c1)C1CCN(Cc2ccccc2)CC1`, for which the growth inhibition in experiment [1] was 64% (active); in experiment [4], 101% (active). For the same compound, the inhibition in experiment [2] is 35%; in experiment [3], 1%. Moreover, the outcome in experiment [5], in experiment [6], in experiment [7] and in experiment [8] was inactive.
In the case of `CCN(CC)c1nc(-c2ccccc2)cc(-c2ccccc2)c1C#N`, the growth inhibition in experiment [1] is 66% (active); in experiment [4], 100% (active). The inhibition in experiment [2] is -7%; in experiment [3] it was 2%. For the same compound, the outcome in experiment [5], in experiment [6], in experiment [7] and in experiment [8] was inactive.
As to `COc1ccc(CNCc2ccccc2)cc1-c1cccc(S(=O)(=O)NCCN2CCCC2)c1`, the growth inhibition was 36% in experiment [1] and 98% (active) in experiment [4]. The inhibition is 37% in experiment [2] and -8% in experiment [3]. The result in experiment [5], in experiment [6], in experiment [7] and in experiment [8] was inactive.
As to `Cc1ccc2nc3c(cc(C(=O)NCCc4ccccc4)c(=N)n3CCCOC(C)C)c(=O)n2c1`, the results for the growth inhibition in experiment [1] and in experiment [4] were 12% and 96% (active), respectively. Also, the inhibition is 15% in experiment [2] and 0% in experiment [3]. Also, the result in experiment [5], in experiment [6], in experiment [7] and in experiment [8] was inactive.
Regarding `O=C(Cc1ccccc1)NC(c1ccccc1)c1ccc2cccnc2c1O` (stereo not given), the values for the growth inhibition in experiment [1] and in experiment [4] were 61% (active) and 89% (active), respectively. For the same compound, the inhibition in experiment [2] was 49%; in experiment [3], 3%. For the same compound, the result in experiment [5], in experiment [6], in experiment [7] and in experiment [8] was inactive.
With `Cc1noc(C)c1-c1cccc(CNCc2ccc(-c3ccc(-c4nc5ccc(C(F)(F)F)cc5[nH]4)s3)cc2)c1`, the growth inhibition in experiment [1] was 99% (active); in experiment [4], 102% (active). Further, the inhibition in experiment [2] is 54% (active); in experiment [3] it was 3%. Moreover, the outcome in experiment [5], in experiment [6], in experiment [7] and in experiment [8] was inactive.
For `Cc1cc(N[C@@H](Cc2ccccc2)C(=O)NCc2cccc(F)c2)nc(NCCc2ccc(F)cc2)n1`, the growth inhibition in experiment [1] is 69% (active); in experiment [4], 99% (active). In addition, the inhibition is 0% in experiment [2] and -2% in experiment [3]. Also, the result in experiment [5], in experiment [6], in experiment [7] and in experiment [8] was inactive.
On to `COc1ccc(C(=O)Nc2cc(Br)c3c(c2)CNCC3)cc1Br`, for which the growth inhibition was 8% in experiment [1] and 97% (active) in experiment [4]. The inhibition in experiment [2] was 25%; in experiment [3] it was 7%. The outcome in experiment [5], in experiment [6], in experiment [7] and in experiment [8] was inactive.
`CN1CCCN(c2ccnc3cc4c(cc23)N(C(=O)c2ccc(Cl)cc2Cl)CC4)CC1`: the growth inhibition in experiment [1] was 51% (active); in experiment [4], 100% (active). The values for the inhibition in experiment [2] and in experiment [3] were 6% and -2%, respectively. Moreover, the result in experiment [5], in experiment [6], in experiment [7] and in experiment [8] was inactive.
`CC1(C)N=C(N)N=C(N)N1OCc1cccc2c1ccc1ccccc12`: the growth inhibition was 97% (active) in experiment [1] and 95% (active) in experiment [4]. The inhibition in experiment [2] was 63% (active); in experiment [3], 4%. Also, the outcome in experiment [5], in experiment [6], in experiment [7] and in experiment [8] was inactive.
On to `CCC(ON1C(N)=NC(N)=NC1(C)C)c1ccccc1` (stereo not given), for which the growth inhibition in experiment [1] is -5%; in experiment [4], 96% (active). Further, the inhibition in experiment [2] was 61% (active); in experiment [3], -4%. Further, the result in experiment [5], in experiment [6], in experiment [7] and in experiment [8] was inactive.
As to `O=[N+]([O-])c1cccc(CNC2CCN(Cc3ccc(Cl)c(Cl)c3)CC2)c1`, the values for the growth inhibition in experiment [1] and in experiment [4] were 71% (active) and 100% (active), respectively. For the same compound, the inhibition in experiment [2] is 5%; in experiment [3] it was 3%. The result in experiment [5], in experiment [6], in experiment [7] and in experiment [8] was inactive.
Take `COc1ccc2nc3cc(Cl)ccc3c(NCc3ccccc3)c2c1`: the growth inhibition was 50% (active) in experiment [1] and 101% (active) in experiment [4]. Further, the figures for the inhibition in experiment [2] and in experiment [3] were 8% and 5%, respectively. Further, the result in experiment [5], in experiment [6], in experiment [7] and in experiment [8] was inactive.

One may read the inhibition as the drop in the measured response relative to a control, in per cent.
